# Insulin prom inh: TRM-6 insulin promoter activity inhibition; TRM-6 cells (human fetal islet line), insulin promoter-eGFP reporter, imaging; reporter expression induced with tamoxifen; inhibition, % at 2 µM; 130,000 compounds, 0.9% hits; AID 1273;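 active = inhibition above the mean plus 3 SD, with well images judged a real hit on visual review, cut at about 60% in these data, passing the limit was not always enough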
# ROMK primary: modulators of human ROMK potassium channel. P48048. Tet-inducible ROMK, thallium flux fluorescence; actives lie on both sides. B-score at 10 µM. 130,000 compounds, 2% hits. AID 1918;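 active = signal ratio slope over the read window, or its plate-corrected B-score, at least 3 SD from the plate mean, either direction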;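 also: B-score of the F/F0 ratio slope over 7 to 12 s after thallium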
# L major viab: Leishmania major promastigote growth inhibition | Leishmania major promastigotes, resazurin fluorescence viability | inhibition, % at 10 µM | 200,000 compounds, 9% hits | AID 1063; in the data active = inhibition above about 50%;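 also: promastigotes grown with compound for 44 hours at 28 °C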
# Cl transport mod: KCC2 (human) Cl- transport modulation | Q9H2X9 | KCC2 cells, thallium flux FluoZin-2 fluorescence | B-score of Tl+ flux slope (higher = more flux/activation; lower = inhibition) at 10 µM | 190,000 compounds, 2.2% hits | AID 1456;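 active = thallium flux slope and its plate-corrected score both differing from the plate sample mean at a set confidence after two filtering rounds, in either direction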;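 also: slope of fluorescence scaled to starting intensity during 10 to 20 s after thallium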
# Target sequence (Q9H2X9 whole entry, looked up): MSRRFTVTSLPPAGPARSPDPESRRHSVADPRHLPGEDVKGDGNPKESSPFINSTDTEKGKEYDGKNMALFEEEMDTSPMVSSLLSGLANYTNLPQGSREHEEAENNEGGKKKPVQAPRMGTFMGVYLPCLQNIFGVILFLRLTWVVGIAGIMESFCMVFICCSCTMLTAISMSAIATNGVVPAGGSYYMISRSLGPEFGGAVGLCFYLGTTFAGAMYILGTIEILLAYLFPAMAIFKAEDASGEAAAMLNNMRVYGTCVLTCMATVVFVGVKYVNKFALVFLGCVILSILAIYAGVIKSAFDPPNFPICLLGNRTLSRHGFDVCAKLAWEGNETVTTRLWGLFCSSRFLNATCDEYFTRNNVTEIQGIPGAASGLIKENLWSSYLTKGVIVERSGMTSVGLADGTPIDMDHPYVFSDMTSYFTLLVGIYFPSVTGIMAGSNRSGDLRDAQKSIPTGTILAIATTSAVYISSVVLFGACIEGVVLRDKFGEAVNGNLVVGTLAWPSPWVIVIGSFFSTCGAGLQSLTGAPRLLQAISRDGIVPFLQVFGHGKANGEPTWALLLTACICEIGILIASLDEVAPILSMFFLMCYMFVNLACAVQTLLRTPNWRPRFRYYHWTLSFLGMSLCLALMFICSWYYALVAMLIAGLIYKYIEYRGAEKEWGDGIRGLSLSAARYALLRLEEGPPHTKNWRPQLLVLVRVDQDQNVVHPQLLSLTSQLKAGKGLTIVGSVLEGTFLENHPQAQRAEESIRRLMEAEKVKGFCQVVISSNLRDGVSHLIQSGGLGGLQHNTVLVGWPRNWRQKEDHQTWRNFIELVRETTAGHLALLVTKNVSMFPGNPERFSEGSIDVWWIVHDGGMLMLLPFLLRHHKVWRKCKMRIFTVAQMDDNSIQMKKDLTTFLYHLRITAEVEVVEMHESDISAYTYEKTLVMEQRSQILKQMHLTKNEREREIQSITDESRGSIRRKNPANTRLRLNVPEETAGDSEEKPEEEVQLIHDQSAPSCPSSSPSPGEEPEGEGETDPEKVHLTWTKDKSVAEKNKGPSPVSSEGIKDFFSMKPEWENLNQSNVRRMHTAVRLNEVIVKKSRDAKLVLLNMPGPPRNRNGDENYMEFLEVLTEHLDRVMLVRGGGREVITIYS
# WT yeast gro inh: growth inhibition of WT yeast, mitochondrial fusion screen; inhibition, % at 10 µM; 190,000 compounds, 2.1% hits; AID 1362; mitochondrial fusion phenotypic screen, WT strain; in the data active = inhibition above about 58%; tested in S. cerevisiae
# Ins promoter up: MIN6 insulin promoter up-regulation; z-score at 5 µM; AID 1625; 190,000 compounds, 0.3% hits; MIN6 insulin promoter-GFP reporter, high-content imaging; active compounds read high;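 active = z-score above 3 at 5 µM with at least 500 cells counted in the well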
# The depositor's hits bear a star; ? = inconclusive; nt = no result given. Most compounds without a hit are left out; they make up all but 12% or so of the library.
SMILES,Insulin prom inh,ROMK primary,L major viab,Cl transport mod,WT yeast gro inh,Ins promoter up
O=C(c1ccc2nc[nH]c2c1)N1CCc2ccccc2C1,nt,0.076,-1,0.72,-3,-0.12
Cc1ccc(O)c(CC(C)C)n1,84*,nt,-5,1.9,-3,0.91
CCCOc1ccc(C(=O)CCN2CCN(C(=O)OCC)CC2)cc1,21,0.15,96*,-0.59,-2,nt
O=C(c1cc(N2C(=O)C3C4CCC(C4)C3C2=O)ccc1Cl)N1CCN(c2ccccc2)CC1 (centres undefined),24,-1.5,72*,-0.9,-8,-0.09
Cc1nc([N+](=O)[O-])c(Sc2nc3ccc([N+](=O)[O-])cc3[nH]2)n1Cc1ccccc1,-4,0.52,54*,0.55,0,0.97
CC[n+]1c(/C=C/c2ccc(N(C)C)cc2)ccc2ccccc21,nt,nt,100*,0.21,89,?
CN(C(=O)CSc1nc(-c2ccccc2)cn1N)C(c1ccccc1)c1ccccc1,-82,-0.016,100*,-0.024,55,-0.2
O=c1nc(-c2ccccc2)c2ccccc2[nH]1,nt,nt,-7,-0.46,-7,1.3
CCOC(=O)c1c(/N=C/N(C)C)sc(C)c1C,nt,1.3,3,-0.8,-21,0.42
Cc1ccc(CCNC(=O)c2nnn(-c3cccc(C)c3)c2N)cc1,nt,1.5,-5,-1.4,14,0.16
COC(=O)c1ccccc1NC(=O)CN1CCN(C23CC4CC(CC(C4)C2)C3)CC1,nt,nt,86*,0.41,2,-1.3
CCOc1ccccc1N/C=C(\C#N)c1nc2ccccc2n1C,72*,0.77,-3,0.85,-6,0.93
O=C(Nc1ccc(Cl)c(S(=O)(=O)Nc2ccccc2Cl)c1)c1cccs1,38,nt,77*,-0.92,84*,-0.04
CC(C)CNS(=O)(=O)c1ccccc1C(=O)N1CCCCC1,25,nt,-3,1.4,-16,-0.41
O=C(O)c1cc(-c2ccccc2)nc2ccccc12,-18,nt,-7,-0.38,4,nt
O=C(NCCc1ccncc1)Nc1ccc(Cl)c(Cl)c1,nt,-0.0097,96*,-1.8,2,-0.76
C=CCSC1=N/C(=C\C=C\c2ccco2)C(=O)S1,-21,0.0011,1,nt,-4,nt
Cc1[nH][nH]c(=O)c1C(c1c(C)[nH][nH]c1=O)c1cn(Cc2cccc3ccccc23)c2ccccc12,nt,-2.7*,46,-3.3,49,1.1
CCOc1ccc(NC(=S)NNc2ccnc3cc(Cl)ccc23)cc1,nt,1.2,42,0.18,10,-2.5
O=C(CN1C(=O)NC(Cc2ccccc2)C1=O)Nc1ccccc1 (centres undefined),-19,nt,1,-1.8,-7,-0.22
CCOc1nnnc2c1sc1nc(N3CCOCC3)c3c(c12)CCCC3,27,-0.2,23,-0.13,-31,-0.92
O=C(O)C1C2C=CC(C2)C1C(=O)NCCc1ccncc1 (centres undefined),-29,nt,-7,nt,10,0.81
NC(=S)N/N=C/c1cn(CCC(=O)O)nc1-c1cccc(Br)c1,nt,nt,nt,nt,nt,-0.09
OC(COc1ccc(Cl)cc1)CN1CCCCC1 (centres undefined),21,-0.43,89*,nt,15,0.13
COc1cc(C(C)=O)ccc1OCC(O)CN1CCN(S(=O)(=O)c2ccccc2)CC1 (centres undefined),17,nt,6,0.68,-10,-0.54
SMILES,Insulin prom inh,ROMK primary,L major viab,Cl transport mod,WT yeast gro inh,Ins promoter up
CS(=O)(=O)N1CCN(C(=O)CCC2CCCC2)CC1,35,nt,-8,0.11,-3,-0.02
Clc1cccc(Cl)c1Cn1cnc2c(N3CCCCCC3)ncnc21,-456,-0.93,5,0.0086,75*,-0.05
COc1ccc(CCNc2oc(COc3ccc(Br)cc3)nc2C#N)cc1OC,nt,nt,3,nt,22,-0.26
O=C(CSc1nc(O)cc(=O)n1-c1ccccc1)Nc1ccccn1,0,nt,-2,-0.26,-5,0.48
CN(Cc1ccncn1)C(=O)CC1C(=O)NCCN1Cc1cccc(Oc2ccccc2)c1 (centres undefined),-100,2.4,95*,0.024,-6,0.13
O=C(Nc1ccccc1)N1N=C(c2cccs2)CC1c1cccs1 (centres undefined),15,nt,89*,-0.4,34,-0.15
Cc1cccc(N2CCN(C(=O)n3ccnc3)CC2)c1C,nt,nt,35,0.62,2,nt
Cc1ccc(C)c(-c2cc(C(=O)NCc3cccs3)c3ccccc3n2)c1,-9,nt,7,0.67,21,-0.14
CC/C(C)=N/Nc1ccc(S(=O)(=O)N2CCCC2)cc1[N+](=O)[O-],-70,0.94,-11,-1.5,-8,0.32
CCCCN1C=CC(=C2C(=O)c3ccccc3C2=O)C=C1,20,1.3,53*,0.39,38,-0.4
CCOc1ccc(-c2nc(S(=O)(=O)c3ccccc3)c(NCc3cccnc3)o2)cc1,-20,nt,83*,-0.18,-12,nt
Cc1ccn2c(NC3CCCC3)c(-c3ccccn3)nc2c1,nt,-0.19,101*,-1.1,76*,-2.1
COc1ccccc1C1c2c(C)nn(-c3ccccc3)c2NC(=O)C1NC(=O)c1ccccc1 (centres undefined),24,-1.6,75*,-0.74,-16,0.21
COC(=O)C1=C(C(=O)OC)C(c2cc(Br)ccc2O)c2sc(=O)[nH]c2S1 (centres undefined),3,0.82,65*,-5.9*,19,0.36
O=C(COc1ccc(Cl)cc1Cl)Nc1ccccn1,16,0.088,4,-0.19,66*,-0.17
CCC(=O)Nc1cccc(-n2nnnc2SCC(=O)c2ccc(C)c(C)c2)c1,-5,-0.44,99*,-1.2,-18,-0.36
CCOC(=O)C1CCN(Cc2ccc(Cl)c(Cl)c2)CC1,-3,-0.25,88*,0.22,-10,nt
COc1ccc(OCC(O)Cn2c(=N)n(CCN3CCCCC3)c3ccccc32)cc1 (centres undefined),-129,nt,100*,-0.47,-9,-4.5
CCN(c1ccccc1)S(=O)(=O)c1cnc[nH]1,0,nt,-6,-0.36,59*,-0.49
CCOC(=O)c1c(CN(C)C)n(C)c2ccc(OC(C)=O)cc12,nt,0.56,67*,0.2,3,-0.35
CCC1(c2ccc(Cl)cc2)NC(=S)N(c2ccccc2)N1 (centres undefined),44,nt,-6,23*,31,-0.39
O=C(CC1CC2CCC1C2)Nc1nc(-c2ccccn2)cs1 (centres undefined),nt,-0.16,100*,-0.19,74*,1.3
CCN(CC)CCCNC(=O)CCC(=O)Nc1ccc2nc(N3CCCCC3)cc(C)c2c1,nt,-0.034,7,0.26,11,-0.34
N#CCCn1nc(-c2ccc(Br)cc2)cc1Nc1ccccc1NC(=O)C(F)(F)F,30,-0.84,69*,-0.6,39,-1.2
C/C(=N\NC(=O)c1c(Br)c(C)nn1C)c1cccc(NC(=O)c2ccccc2C)c1,17,nt,25,-2.8,0,-0.78
Cc1ccc(S(=O)(=O)/N=C2/C=C(Sc3ncn[nH]3)C(=O)c3ccccc32)c(C)c1,-185,-1.9,99*,0.93,74,-0.15
Cc1ccc(-n2nc(-c3ccco3)cc2C(=O)O)cc1,nt,nt,nt,-0.36,nt,0.42
CC(=O)N(C)c1ccc(NC(=O)C(Sc2ccccc2)c2ccccc2)cc1 (centres undefined),nt,1.1,18,-1.1,8,0.34
CN1CCN(S(=O)(=O)c2ccc(NC(=O)c3cccs3)cc2)CC1,-3,nt,-5,0.37,7,-0.27
CCOC(=O)N1CCC(NC(=O)c2ccc3c(Cl)c4c(nc3c2)CCCC4)CC1,-20,-2.5*,39,0.15,0,1.2

# Source: PubChem (several laboratories)
